Assay outcomes (PubChem)
TNF death inh – blocks TNF-alpha induced death of Jurkat FADD-/- cells | Jurkat FADD-/- TNF necroptosis rescue, ATP luminescence, 24 h; 0 = TNF only, 100 = no-TNF cells | activation (protection from cell death), % at 10 µM | hit rate 0.068% among 220,000 | AID 463075;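 active = activation, meaning protection from cell death, of at least 50% relative to plate controls; inactive = activation below 50%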;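 also: necroptosis triggered by 40 ng/mL TNF-alpha added together with compound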
L929 necroptosis – blocks zVAD induced death of L929 cells; hit rate 0.38% among 220,000; L929 zVAD necroptosis rescue, ATP luminescence, 24 h; with zVAD 60 µM; viability rescue, % at 10 µM;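 active = activation, scaled between plate controls, above about 75%, limit read from the data; inactive = activation under that limit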
Calb FLC – C. albicans growth modulation with fluconazole. C. albicans CaCi-2 (fluconazole-resistant clinical isolate) + fluconazole, Alamar Blue growth, 48 h. growth inhibition, % (no concentration beside the values). hit rate 0.57% among 300,000;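 active = growth inhibition above about 58% in most replicates, limit read from the data, passing the limit was not always enough; inconclusive = exactly half the replicates above a set limit; inactive = most replicates below a set limit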;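 also: all wells also contain fluconazole at 8 µg/ml as a sub-toxic cotreatment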
HIF activator – HIF pathway transcriptional activation; U2OS HRE-luciferase reporter, luminescence; normalized: DMSO 0%, desferrioxamine 100%; activation, % at 7.5 µM (by protocol); hit rate 0.32% among 300,000;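 active = mean activation of at least 10% of the iron chelator positive control signal, with at least half of replicates also reaching 10%; inconclusive = mean and replicate majority disagree about reaching 10%; inactive = mean and most replicates under 10%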
Of the large screens only hits and unclear results are named; the others gave an inactive call. Most compounds without a hit are left out; they make up all but 1.1% or so of the library.

O=C(/C=C/c1ccc2c(c1)OCO2)Nc1cccnc1	HIF activator 11.2
O=C(c1ccoc1)N1CCC2(CC1)Oc1ccc(F)cc1C(=O)C21CC(c2cccnc2)=NO1 (centres undefined)	none
Cc1ccccc1-c1ccnc2[nH]n(-c3ccccc3)c(=O)c12	Calb FLC 79 (no result: TNF death inh, L929 necroptosis)
CNC[C@H](CC1CCCCC1)NC[C@H](Cc1ccccc1)NCCC12CC3CC(CC(C3)C1)C2	Calb FLC 91 (no result: TNF death inh, L929 necroptosis)
O=C1OCc2cc(NC(=O)C34CC5CC(CC(C5)C3)C4)ccc21	HIF activator 827.8
Clc1cccc(Cl)c1Cn1ccc(C2CC2)n1	TNF death inh 97
CCOc1cc(/C=N/OC(C)=O)ccc1OCc1ccccc1	none
O=C(NNc1ccccc1)C(=O)NNS(=O)(=O)c1ccc(CCCl)cc1	Calb FLC 86.1
COc1cc2c(cc1OC)C(C)N(S(=O)(=O)c1ccc(Cl)nc1)CC2 (centres undefined)	HIF activator 16 (no result: TNF death inh, L929 necroptosis)
CC1CCC(NC(=O)CCNC(=O)c2ccccc2)CC1 (centres undefined)	Calb FLC 106.9
Cc1cc(Cl)n2c(nc3ccccc32)c1C#N	Calb FLC 94.3
COc1cc(/C=C/C(=O)Nc2cccnc2)cc(OC)c1OC	Calb FLC 75.6 (no result: TNF death inh, L929 necroptosis)
Cc1ccc2[nH]c3c(=O)n(CC(=O)NCCCN(C)Cc4ccccc4)ncc3c2c1	HIF activator 66 (no result: TNF death inh, L929 necroptosis)
COc1ccc(N2CCN(C(=O)CCC(=O)N3Cc4ccccc4Oc4ncccc43)CC2)cc1	none (no result: TNF death inh, L929 necroptosis)
Cc1cccc(NC(=O)NNC(=O)c2cc3ccccc3cc2O)c1C	Calb FLC 65.2
CC1=CC2=C(OC1N(C)C)c1cccc3cccc(c13)C2=O (centres undefined)	Calb FLC 96
Cc1ccoc1C(=O)N1CCCC(CCC(=O)N2CCN(c3ccccn3)CC2)C1 (centres undefined)	none
COc1ccc(OCCOC(=O)CNC(=O)c2cccc(C)c2)cc1	none (no result: TNF death inh, L929 necroptosis, Calb FLC)
Cc1ccc(C)c(N2CCN(S(=O)(=O)c3ccc(-c4cc(C)no4)s3)CC2)c1	none (no result: TNF death inh, L929 necroptosis)
Cc1ccc2[nH]c3c(c2c1)CCC3=O	none
CC1CCCCC1NCC#CCOc1ccc(Cl)cc1 (centres undefined)	none
O=C(O)/C=C/c1ccc(S(=O)(=O)Nc2ccc(OCc3ccccc3)cc2)cc1	none
O=c1c2ccccc2c(-c2ccccc2)nn1Cc1c(Cl)cccc1Cl	none
COc1ccc(NC(=O)COC(=O)CCc2cc(OC)c(OC)c(OC)c2)c([N+](=O)[O-])c1	none (no result: TNF death inh, L929 necroptosis)
COc1cc2c(cc1OC)C(c1ccccc1)N(C(=O)CCl)CC2 (centres undefined)	none
Cc1ccc(OCc2cc(C(=O)NCc3ccc(OC(F)(F)F)cc3)no2)cn1	none (no result: TNF death inh, L929 necroptosis)
CCN(CC)S(=O)(=O)c1ccc2c(c1)CC(C(=O)N1CCCC1)N2C(C)=O (centres undefined)	none (no result: TNF death inh, L929 necroptosis)
O=C(c1ccc2c(c1)OCO2)N1CCC2(CC1)Oc1ccc(Cl)cc1C(=O)C21CC(c2cccnc2)=NO1 (centres undefined)	Calb FLC 83.8
O=C(c1ccc2c(c1)OCO2)N1CCC2(CC1)Oc1ccc(F)cc1C(=O)C21CC(c2cccnc2)=NO1 (centres undefined)	Calb FLC 76.8
COc1ccc(S(=O)(=O)N2CCCCC2)cc1NS(=O)(=O)c1cc(Cl)ccc1Cl	none
Cc1cc(Br)ccc1OCC(=O)NNC(=O)Cc1ccccc1	none
Oc1ccccc1/C=N/Nc1nc2ccccc2o1	HIF activator 26
O=C(N/N=C/c1cc2c3c(c1O)CCCN3CCC2)c1ccccc1O	Calb FLC 108, HIF activator 55
CCc1ccc(OCC(=O)NNC(=S)NC(=O)C2CCCCC2)c(Br)c1	Calb FLC 83.7 (no result: TNF death inh, L929 necroptosis)
CCCCC(=O)Nc1nc2ccc3nc(C)sc3c2s1	none
Cc1ccc(C(=O)NC(=O)OCCn2c(C)cnc2[N+](=O)[O-])cc1	Calb FLC 88.1
CCc1nc(N2CCN(C(=O)c3ccco3)CC2)c2c3c(sc2n1)CCCC3	HIF activator 499
CCCCC(=O)NC(c1cccs1)c1cc(Cl)c2cccnc2c1O (centres undefined)	Calb FLC inconclusive, HIF activator 34.3
COc1cccc(CN(C)C(=O)CC2C(=O)NCCN2C2Cc3ccccc3C2)c1 (centres undefined)	none (no result: TNF death inh, L929 necroptosis)
Cc1cc(C)c2nc(NNC(=O)c3ccc(S(=O)(=O)N4CCCC(C)C4)cc3)sc2c1 (centres undefined)	HIF activator 26 (no result: L929 necroptosis)
CCNS(=O)(=O)c1ccc(NC(=O)Cn2cc([N+](=O)[O-])cn2)cc1	none
O=C(Cn1cnc2c(oc3nc4c(cc32)CCCC4)c1=O)Nc1cccc(Cl)c1	none (no result: TNF death inh, L929 necroptosis)
Cc1ccc(OCc2cc(C(=O)NCc3cnn(-c4cccc(F)c4)c3)no2)cn1	Calb FLC 78 (no result: TNF death inh, L929 necroptosis)
Cc1ccc(NC(=O)NNC(=O)c2cc3ccccc3cc2O)c(C)c1	Calb FLC 81.8 (no result: TNF death inh, L929 necroptosis)
Nc1ccc(N2CCN(c3ccc(F)cc3)CC2)cc1	Calb FLC 102.6
COc1ccc(OC2C(=O)N(Cc3ccc4c(c3)OCO4)C2c2sccc2C)cc1 (centres undefined)	Calb FLC 93
CCOc1ccccc1N1CCN(CC(=O)Nc2nc(C)c(C(=O)N(C)C)s2)CC1	none (no result: TNF death inh, L929 necroptosis)
O=C(O)/C=C/c1ccc(S(=O)(=O)Nc2ccc(C(=O)NCC(=O)O)cc2)cc1	Calb FLC 50
Nc1nc(N)c2cc(Sc3ccc4ccccc4c3)ccc2n1	Calb FLC 100
O=[N+]([O-])c1ccccc1Nc1nc(-c2cccnc2)cs1	none (no result: TNF death inh, L929 necroptosis)
CN1c2ccccc2N(C)C1(C)c1ccccc1	Calb FLC 122
COc1cc(/C=C/C(=O)NCc2cccnc2)cc(OC)c1OC	none
O=C(OCc1ccc(O)cc1)c1c(-c2ccsc2)oc2ccc(N3CCOCC3)cc12	none (no result: TNF death inh, L929 necroptosis)
COc1ccccc1CNC(=O)c1cccc(NC(=O)c2ccccc2)c1	HIF activator 26
COc1cc(C(=O)N/N=C(\c2ccccc2)c2ccccn2)cc(OC)c1OC	HIF activator 64
COc1ccc(CNC(=O)[C@H](C)NC(=O)C2CCN(C(=O)[C@@H](N)Cc3ccccc3)CC2)cc1	none (no result: TNF death inh, L929 necroptosis)
Cc1ccc(O)c(C2=NNC(c3ccc(Cl)cc3)C2)c1 (centres undefined)	Calb FLC 78
O=C(CN(C(=O)c1csnn1)c1ccccc1C(F)(F)F)NCc1ccccc1	none (no result: TNF death inh, L929 necroptosis)
CC1(C)Cc2ccccc2C(/C(C#N)=N/O)=N1	none
CCCc1[nH]nc2c1C(c1ccoc1)C(C#N)=C(N)O2 (centres undefined)	HIF activator 198 (no result: L929 necroptosis)
Cc1ccc(NC(=O)N2CCCC2C(=O)NCc2ccc(Cl)cc2)cc1 (centres undefined)	none (no result: TNF death inh, L929 necroptosis)
COc1cc(C(=O)N/N=C(\C)c2ccccn2)cc(OC)c1OC	none (no result: TNF death inh, L929 necroptosis)
COc1ccc(OCC(=O)NNC(=S)NC(=O)C2CC2)cc1	none (no result: TNF death inh, L929 necroptosis)
COc1ccc2nc(NC(=O)c3cccs3)sc2c1	HIF activator 21
COc1cccc(C(=O)N/N=C(/c2ccccc2)c2ccccn2)c1	HIF activator 11
C=CCOn1c(=O)c(-c2ccc(F)cc2)[n+]([O-])c2ccccc21	none (no result: TNF death inh, L929 necroptosis)
O=C(c1ccc(Br)cc1)N(Cc1ccco1)C1CCS(=O)(=O)C1 (centres undefined)	none (no result: TNF death inh, L929 necroptosis)
COc1cc(CNc2ccc(N3CCCC3)cc2)cc(Cl)c1OC	Calb FLC 87
CCOC(=O)c1ccc(Oc2nc(NC(C)(C)C)nc(N(C)C)n2)cc1	Calb FLC 91
CCc1ccc(C2C(=O)c3ccccc3C2=O)cc1	HIF activator 16 (no result: TNF death inh, L929 necroptosis)
CC1=C(CC[C@@H](C)CO)OC2CC3C4CCC5CC(O)CCC5(C)C4CC(=O)C3(C)C12 (some centres undefined)	Calb FLC 87 (no result: TNF death inh, L929 necroptosis)
